Results reported in ChEMBL document CHEMBL3988442, “University of Dundee, Small-Polar-MMV Screening Library” (2021).
The whole screen tested about 48,000 compounds, of which about 13,000 (27%) showed an effect of 50% or more. Some of the results follow.

system: Wolbachia pipientis; test: Anti-Wolbachia Cell-Based Screen; assay type: functional; set-up: scale not given: in the data most compounds retested in dose-response had high values; conditions: 5 µM

Compound | Percent Effect [%]
CC(C)c1nc(S(=O)(=O)N(C)c2cc(F)ccc2F)c[nH]1 | 7.665
CC(=O)N1CCC2(CC1)CN(C(=O)c1cccnc1)c1ccc(F)cc12.O=C(O)C(F)(F)F | 91.49
Cc1ccc(O)c(C(=O)NCCCS(=O)(=O)Cc2ccccc2)c1 | -4.048
CS(=O)(=O)N1CCc2sc(C(=O)NCc3ccccc3)cc21 | 99.89
CC(C)n1ccc(=O)nc1SC1CCN(c2ccccc2F)C1=O (stereo unspecified) | -4.763
Cn1cc(CN2CCc3c(COCC4CC4)cncc3C2)cn1.O=C(O)C(F)(F)F.O=C(O)C(F)(F)F | 4.622
CC(C)C1CN(C(=O)Nc2cnn(CC(F)F)c2)CCS1 (stereo unspecified) | -11.36
Cc1cccc(CNC(=O)C2CCC(=O)N(Cc3ccccc3F)C2)n1 (stereo unspecified) | -24.63
Cc1ncsc1CCN(C)C(=O)CN1CCCCCC1=O | -1.63
C[C@@H](N)C(=O)N1CC2(CCNCC2)c2cc(Cl)ccc21.Cl.Cl | 85.61
CN(C)C1Cc2ccccc2N(S(=O)(=O)c2cccc(C#N)c2)C1 (stereo unspecified) | -17.15
Cc1cnccc1N1CCCN(C(=O)CCn2ccnc2C)CC1 | -14.43
CC(C)C(=O)N1CCC(c2nc3ccccn3c2NC(C)(C)C)CC1 | 120.3
Cc1c[nH]c(CN2CCCCC2CCc2cccc(O)c2)c(C)c1=O (stereo unspecified) | 11.94
C[C@@H]1CN(C(=O)CCCN2CCOCC2)C[C@@]1(O)C1CC1 | -18.09
CC(C)(C)C(=O)NS(=O)(=O)c1ccc(C#N)cc1C(F)(F)F | -4.514
CCc1[nH]ncc1C(=O)N1CCCC(n2ccnc2C(C)C)C1 (stereo unspecified) | -14.63
Cc1nc[nH]c1-c1nccn1CCN1CCOC1=O | 102.9
CCOCc1ccccc1NC(=O)NC1CCN(C(=O)OCC)CC1 | 14.37
Cc1nc(CN2CCC3(CCCO3)CC2)c2ccccn12 | 20.84
O=C1N(Cc2ccccc2F)CCCC12CCN(C1CCSCC1)C2 (stereo unspecified) | -13.98
Cc1ccc2nc(C)c(C)c(C(=O)N3CCN(c4nccs4)CC3)c2c1 | -13.27

Compound | Percent Effect [%]
CS(=O)(=O)CCC(=O)N1CCC(c2cccc(F)c2)C1 (stereo unspecified) | -0.1646
CCCNC(=O)Cn1nc(C(C)C)c2cnn(C(C)(C)C)c2c1=O | 13.78
Cc1nc(C)c(CN2CCOC[C@H](Oc3ccc(S(C)(=O)=O)cc3)C2)s1 | -11.23
O=C(Nc1ccc2c(c1)OCCO2)c1ccc(=O)[nH]n1 | 99.56
O=C(Cn1ccc2c(Cl)cccc21)N[C@@H](C(=O)O)c1ccccc1 | 2.253
Cc1noc(CN2CCN(C(C)C(=O)NCc3cccs3)CC2)n1 (stereo unspecified) | 10.97
O=C(O)C(F)(F)F.O=C(O)C(F)(F)F.O=C1COC2(CCN(Cc3cccnc3)CC2)CN1c1ccccc1 | 95.43
CC1(CNS(=O)(=O)c2cccc(C(=O)N3CCSCC3)c2)COC1 | 5.198
COc1cccc(-c2n[nH]c3c2CN(C(=O)C2=C(C)OCCO2)CC3)c1 | 9.828
O=C(O)C(c1ccc2c(c1)OCCO2)N1CCCC1 (stereo unspecified) | 10.75
COc1ccc(C(=O)NS(=O)(=O)c2cncc(Br)c2)cc1OC | -20.98
Cc1nonc1C(=O)N1CCc2c(ncn2CCc2ccccc2)C1 | 7.043
CN(C)c1cnnc(N2CCN(C(=O)CCC3CCCCC3)CC2)c1 | 3.23
Cc1csc(N2CCN(C(=O)Cc3ccsc3)CC2)n1 | 4.933
Cc1noc(C)c1CNS(=O)(=O)N(C)Cc1ccc(Cl)cc1 | -11.55
CO[C@H]1CCN(c2ncccn2)[C@H]1Cc1ccccc1 | 1.779
O=C(NCc1ccccc1CN1CCCCC1)Nc1nncs1 | -2.637
Cc1nn(CC(=O)N2CCN(Cc3cnn(C)c3C)CC2)cc1Cl | 97.92
Cc1nccn1C1CCCN(C(=O)CCc2nc(C(C)C)no2)C1 (stereo unspecified) | 10.57
Cc1nccn1C1CCCN(C(=O)c2ccc3cc[nH]c3c2)C1 (stereo unspecified) | 104
CS(=O)(=O)NC[C@H]1Cn2c(-c3ccccc3)cnc2CO1 | -16.47
O=C1N(C2CCCCC2)C[C@H]2CN(C3CCC3)CCN12 | -8.618

Compound | Percent Effect [%]
COCCCSc1ccc(NCc2scnc2C)cc1 | -22.23
O=C(NC1CCOCC1)C1CC(=O)N(Cc2ccccn2)C1 (stereo unspecified) | -4.932
Cc1ccc(C)c(CS(=O)(=O)CC(=O)N(C)Cc2cccc(F)c2)c1 | -31.79
COc1ccc(NC2CCN(C3CC3)C2=O)cn1 (stereo unspecified) | -16.66
Nc1cc(C(=O)NC2CCCN(CCCc3ccccc3)C2)ccn1 (stereo unspecified) | 96.33
CCCc1cc(CNc2cc(CCC)nc3ccnn23)on1 | -13.04
COCCn1ccc2cc(NC(=O)N(C)C(C)CSC)ccc21 (stereo unspecified) | 13.09
CCS(=O)(=O)N1CCn2cc(CN(C)Cc3ccco3)nc2C1 | -9.31
Cc1ccc(CN(CCCN2CCOCC2)Cc2cnn(C)c2)o1.O=C(O)CC(O)(CC(=O)O)C(=O)O | 97.82
CN(C)c1ncc(-c2cc(C(=O)N3CCCC3)n(CC3CC3)c2)cn1 | 121.7
CCc1nccn1CC(=O)N1C[C@H]2CC[C@@H]1CN(c1ncccn1)C2 | 11.21
COc1cc(NC(=O)NCCO)ccc1N1CCOC1=O | -1.059
CCOCC(=O)N1CCCn2c(nnc2Cn2cccc2)C1 | 93.36
CN1C(=O)CCN(C(=O)C2CC=CC2)c2ccccc21 | 2.91
CO[C@H]1CN(S(=O)(=O)c2ccc(F)cc2)C[C@@]12CCCO2 | 187.7
CC(CNS(C)(=O)=O)Oc1cccc(Cl)c1 (stereo unspecified) | -10.77
COC[C@@H]1CC[C@H]2[C@H](CCN2S(=O)(=O)c2ccc(F)cc2)O1 | 6.066
COc1ncc(C2(O)CCN(Cc3ccccc3O)CC2)c(OC)n1 | -6.313
CCN1CCN(C2CCN(Cc3nc4ccccc4o3)CC2)C1=O | -0.2621
O=C(CCn1cccn1)NCCOc1ccc2c(c1)OCO2 | 104.8
CCc1nc(CN2CCCN(C(=O)C3CCC3)CC2)cs1 | 7.838
O=c1[nH]cnc2c1CCN(S(=O)(=O)c1ccc(Cl)cc1)C2 | 81.06
